This is a sample that favours compounds with a hit; in the whole collection about 19% have one here.
ELG1 DNA repair: qHTS screen for small molecules that inhibit ELG1-dependent DNA repair in human embryonic kidney (HEK293T) cells expressing luciferase-tagged ELG1 | Potency, µM (titrated, usually from 46.1 µM), without a hit: at the highest dose activity change, negative = inhibition, hits mostly inhibitors | AID 504467, 2011 | 330,000 compounds, 2.3% hits | HEK293T ELG1-luciferase reporter, luminescence, 16 h; DNA damage induced by 5-fluorouridine; further: potency means the concentration at half of the fitted maximal effect; nearly all actives have a fitted effect of over 55% in size
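In this reporter screen, reduction of luminescence relative to DMSO vehicle indicated activity. Compounds and 5-fluorouridine were added together to 2,000 cells per well, incubated for 16 hr at 37 °C, then developed with ONE-Glo.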
TDP1 block: qHTS Assay for Inhibitors of Tyrosyl-DNA Phosphodiesterase (TDP1); recombinant TDP1, AlphaScreen DNA substrate cleavage; 350,000 compounds, 0.28% hits; Potency, µM (doses to about 130 µM), without a hit: at the top dose activity change, negative = inhibition, hits mostly inhibitors; further: potency means the concentration at half of the fitted maximal effect; nearly all actives have a fitted effect of over 40% in size
Target sequence (Q9NUW8 whole entry, looked up): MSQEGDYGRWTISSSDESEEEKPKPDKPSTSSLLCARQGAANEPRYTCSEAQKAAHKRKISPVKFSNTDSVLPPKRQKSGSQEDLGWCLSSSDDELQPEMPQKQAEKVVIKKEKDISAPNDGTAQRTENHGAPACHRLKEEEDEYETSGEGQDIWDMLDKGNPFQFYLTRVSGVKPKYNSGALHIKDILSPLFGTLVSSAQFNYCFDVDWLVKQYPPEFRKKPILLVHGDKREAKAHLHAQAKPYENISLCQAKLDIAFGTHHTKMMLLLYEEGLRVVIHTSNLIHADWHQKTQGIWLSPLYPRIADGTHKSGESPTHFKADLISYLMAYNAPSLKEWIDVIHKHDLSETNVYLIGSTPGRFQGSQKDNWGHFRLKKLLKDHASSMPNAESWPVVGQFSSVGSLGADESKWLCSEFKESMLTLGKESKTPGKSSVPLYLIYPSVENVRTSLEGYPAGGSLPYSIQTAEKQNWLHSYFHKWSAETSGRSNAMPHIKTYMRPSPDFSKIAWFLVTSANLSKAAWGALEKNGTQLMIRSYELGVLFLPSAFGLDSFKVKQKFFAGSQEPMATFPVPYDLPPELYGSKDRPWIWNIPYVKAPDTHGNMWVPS
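Compounds were preincubated with Tdp1 (1 nM final) for 15 min at room temperature before substrate (15 nM final) started a 5 min reaction; beads (10 ug/ml final) were then added for 10 min before AlphaScreen detection.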
DT40 TDP1 CPT: qHTS for Inhibitors of human tyrosyl-DNA phosphodiesterase 1 (TDP1): qHTS in cells in presence of CPT; chicken DT40 Tdp1-/-;hTDP1 cells + 20 nM CPT, ATP luminescence, 48 h; Potency, µM (top dose mostly 46.2 µM), without a hit: at the top dose activity change, negative = growth inhibition, actives largely listed as inhibitors; 420,000 compounds, 12% hits; AID 686979, 2013; further: potency means the concentration at half of the fitted maximal effect; nearly all actives have a fitted effect of over 55% in size
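Cell growth measured by CellTiter-Glo luminescence after a minimum 48 h, 37 C compound exposure with 20 nM CPT in Tdp1-knockout DT40 cells stably expressing hTDP1, seeded 400/well; qHTS titration format.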
Giardia kill: Small Molecules that selectively kill Giardia lamblia: qHTS | Giardia lamblia trophozoite viability | activity change, % at 7.66 µM, hits read low | 340,000 compounds, 0.15% hits | AID 540267, 2011; in the data active means activity change below about -80%; inconclusive means between about -30% and that limit;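 further: parasites exposed to compound for two days anaerobically before the ATP read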
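Anaerobic 48 hrs incubation at 37 deg C of 100 trophozoites/well with test compounds; ATPLite 1-Step luminescence, 15-30 min RT, reports cellular ATP as viability.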
IL1B secr inh: qHTS for Inhibitors of Inflammasome Signaling: IL-1-beta AlphaLISA Primary Screen | THP-1 LPS/ATP IL-1B secretion, AlphaLISA, 16 h; hits give low values | activity change, % at 57.5 µM | 360,000 compounds, 4.7% hits | AID 743279, 2014; in the data active means activity change below about -50%; inconclusive means mostly about -30% to -49%
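THP-1 cells pretreated 1 hr with compounds (up to 57.5 uM final), then stimulated with LPS (250 ng/mL final) plus ATP (1.25 mM final); secreted IL-1B measured by AlphaLISA after 16 hr, decreased signal indicating inhibition.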
DT40 TDP1 no CPT: qHTS for Inhibitors of human tyrosyl-DNA phosphodiesterase 1 (TDP1): qHTS in cells in absence of CPT | DT40 Tdp1-/- hTDP1 cells, no CPT, ATP luminescence, 48 h | Potency, µM (titrated, usually from 46.2 µM), for inactives: top-dose activity change, negative = growth inhibition, actives largely listed as inhibitors | 420,000 compounds, 15% hits | AID 686978, 2013; further: potency means the concentration at half of the fitted maximal effect; nearly all actives have a fitted effect of over 55% in size
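Chicken DT40 Tdp1-/- cells stably complemented with human TDP1 were seeded at 400 cells/well with DMSO in place of 20 nM camptothecin. After compound pinning, cells grew at least 48 hr at 37 °C; viability read by CellTiter-Glo luminescence.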
* hit, by the source's call; i = inactive; ? = inconclusive; . = no result shown; [ ] = remark or other dose. Unless noted, the call rests on the fitted dose curve; in most records, active means well fitted curve in the direction sought with a large enough effect; inconclusive means small, poorly fitted or top-dose-only effect, or another doubt; inactive means no such curve, though single readings can be large; an effect the other way counts as inactive or inconclusive. On the % scale 0 is the no-effect control and ±100 the full control effect.

SMILES	ELG1 DNA repair	TDP1 block	DT40 TDP1 CPT	Giardia kill	IL1B secr inh	DT40 TDP1 no CPT
CC(C)Cn1c(N)c(C(=O)COC(=O)c2ccc(F)cc2)c(=O)n(C)c1=O	?	6%	?	6	-16	?
Cc1ccc(S(=O)(=O)N(C)Cc2ccc(C(=O)N/N=C/c3ccc(OC(F)F)cc3)cc2)cc1	-6%	6%	15µM*	5	10	21µM*
CCCCN(CC)CCCNC(=O)c1sc2nc(C)cc(C)c2c1-n1cccc1	.	6%	?	.	.	18µM*
CN(CCc1ccccc1)C(=O)c1ccc(NC(=O)Cc2ccc(NC(=O)C3CCCN(C(=O)CCc4ccccc4)C3)cc2)cc1 (stereo not given)	.	.	13µM*	34	9	10µM*
COc1ccc(C(=O)/C=C/c2cn(CC(O)CN3CCOCC3)c3ccccc23)cc1 (stereo not given)	?	4%	?	18	-93*	?
CCOc1ccc(/C=C/C(=O)Nc2sc3c(c2C(=O)OC)C(C(=O)OC)CC3)cc1 (stereo not given)	.	-13%[12.3 µM]	9.2µM*	.	.	9.2µM*
CCN(c1ccccc1)S(=O)(=O)c1ccc(C(=O)N(CCN(C)C)c2nc3c(F)cc(F)cc3s2)cc1	-1%	9%[56.1 µM]	.	.	.	.
O=C1NC[C@H](CC2CCCCC2)N(CCc2cccc3ccccc23)C1=O	.	.	?	.	-19	16µM*
Cc1nnc(SCC(=O)Nc2cccc(S(=O)(=O)N3CCCC3)c2)n1C1CC1	.	.	-14%	.	-6	29µM*
Cc1cccc(OC(C)C(=O)NCc2ccc(S(N)(=O)=O)cc2)c1 (stereo not given)	13%	-3%	0%	-3	28	-16%
COc1ccc(CNC(=O)c2c(O)c3cc(OC)c(OC)cc3[nH]c2=O)cc1OC	-3%	0%	-15%	-10	0	-2%
CC(C)(C)c1ccc(NC(=O)CON=C(N)c2ccccc2)cc1	10%	-3%[0.505 µM]	?	18	8	29µM*
Nc1ccc(Cl)cc1[N+](=O)[O-]	.	10%	.	.	.	.
O=C(NNC(=S)Nc1ccc(F)c(Cl)c1)C1CC1	3%	3%	43%	13	3	9%
Cc1cc(C)cc(-n2ccn(CC(=O)Nc3cc(C)ccc3C)c(=O)c2=O)c1	.	1%	-10%	.	.	-3%
O=C(CN(C(=O)C1CSC(=O)C1)c1cccc(F)c1)NCc1ccc2c(c1)OCO2 (stereo not given)	-6%	9%	1%	1	-16	-22%
COc1ccc(NC(=O)CSc2nc3ccccc3n2CC(=O)Nc2cccc(C)c2C)cc1	.	-4%	?	.	.	?
CCCNC(=O)Cn1c(=O)n(CC2CCC(C(=O)NC)CC2)c(=O)c2sccc21 (stereo not given)	.	5%	5%	.	.	7%
COc1ccc(CN2C[C@@H](CO)O[C@@H](n3cnc4c(N5CCN(c6ccccc6)CC5)ncnc43)C2)cc1	.	.	?	.	-20	16µM*
Cc1ccc(C)c(N=Nc2ccc(O)c3ncccc23)c1	?	11%	2.1µM*	13	154	2.1µM*
COc1cc(OC)cc(C(=O)NC(C)CNc2ccc(Cl)cc2[N+](=O)[O-])c1 (stereo not given)	?	.	?	28	-6	8.2µM*
CS(=O)(=O)CCC(C(=O)Nc1cccc(C(F)(F)F)c1)N1Cc2ccccc2C1=O (stereo not given)	.	5%	-10%	.	.	-18%
COc1ccccc1CNC(=O)C1CCN(S(=O)(=O)c2ccc3c(c2)NC(=O)CO3)CC1	12%	2%	4%	10	-4	-22%
COc1ccc(/C=C/C(=O)ONC2=NCCCCC2)cc1OC	-8%	3%	23µM*	-18	-6	?
COc1ccc(-c2csc3nc(C)n(-n4cccc4)c(=O)c23)cc1OC	-1%	9%	16µM*	7	21	23µM*
SMILES	ELG1 DNA repair	TDP1 block	DT40 TDP1 CPT	Giardia kill	IL1B secr inh	DT40 TDP1 no CPT
COc1ccc(N2CCN(Cc3cc4c(cc3O)CCC4)CC2)cc1	-20%	11%	26µM*	7	4	21µM*
CN(CC(=O)Nc1ccc(F)cc1)C(=O)C1CCN(C(=O)Nc2ccccc2)CC1	11%	0%	-3%	-2	7	-6%
CCCCCCCCCCCCCC[N+](C)(C)Cc1ccccc1	.	.	1.2µM*	.	.	1.1µM*
CCC(C)CCN1C(Nc2ccccc2)=NC[C@@H]1CC(C)C (stereo not given in full)	3%	.	16µM*	1	-29	16µM*
CCOC(=O)c1c(C)n(-c2ccc(C)cc2)c2ccc(OCC(O)CN3CCN(C)CC3)cc12 (stereo not given)	?	6%	-88%	8	-58*	?
C[C@@H](O)[C@H]1C(=O)N2C(C(=O)O)=C([C@H]3CCCO3)S[C@H]12	.	.	11%	.	.	4%
CN1CCN(C(=O)CSc2nnc(COc3ccc(Cl)cc3)o2)CC1	4%	10%[0.0935 µM]	1%	-8	-7	-18%
Cc1ccc(C2CC(c3cccs3)=NN2C(=O)CSC2=NN3CCCC(=O)N=C3S2)cc1 (stereo not given)	-13%	9%	13µM*	14	-18	?
COc1cccc(C2CC(=O)N(c3ccc(F)cc3)C3=C2C(=O)OC3)c1OC (stereo not given)	.	2%	-2%	.	.	-5%
O=[N+]([O-])c1ccc(O)c(C=Nc2ccc3nc(-c4ccccc4)[nH]c3c2)c1	?	2%	-8%	-4	-2	-23%
O=C(NC(c1ccc(F)cc1)c1ccc2ccccc2n1)C1CCN(Cc2cccc(C(F)(F)F)c2)CC1 (stereo not given)	.	.	2.9µM*	.	-89*	5.2µM*
O=C(NCCC1CCCCN1S(=O)(=O)c1cccs1)C(=O)Nc1cccc(F)c1 (stereo not given)	-19%	-4%	23µM*	1	8	15µM*
CC1CCCCN1CCCNC(=O)c1ccc2nc(N3CCCCC3)sc2c1 (stereo not given)	?	.	?	22	0	?
COc1ccccc1CNc1ncc(-c2ccccc2)n1C	5%	.	26µM*	-12	0	?
COC(=O)c1ccc(CNC(=O)C2CCC(=O)N(CCN3CCOCC3)C2)cc1 (stereo not given)	-10%	2%	-2%	-7	-11	-12%
